In PubChem BioAssay (NCI):
Several values for one entry are separate records, joined by “and”; a condition that tells them apart may be missing. Equal entries are not always repeated. The panel holds about 83,000 compounds, 20% with a hit somewhere; the sample as a whole holds those more often.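 Interpretation: 100, growth as untreated; towards 0, rising growth inhibition; 0, no net growth; 0 to -100, cell death. Compounds scoring below 10 were considered active.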 Unmarked numbers belong to inactive results. Activity calls are given as the source filed them.

Legend:
Assay in all cases: NCI-60 one-dose screen, 48 h (100 = growth as untreated, 0 = no growth, -100 = all killed)
Settings in all cases: 10 µM unless noted
DU-145 prostate = system: DU-145 prostate
K-562 leukemia = system: K-562 leukemia
MALME-3M melanoma = system: MALME-3M melanoma
MDA-MB-231 breast = system: MDA-MB-231 breast
RXF 393 renal = system: RXF 393 renal
SF-268 CNS = system: SF-268 CNS
SF-295 CNS = system: SF-295 CNS
SF-539 CNS = system: SF-539 CNS
UACC-257 melanoma = system: UACC-257 melanoma
M14 melanoma = system: M14 melanoma

Row | SMILES | growth (DU-145 prostate) | growth (K-562 leukemia) | growth (MALME-3M melanoma) | growth (MDA-MB-231 breast) | growth (RXF 393 renal) | growth (SF-268 CNS) | growth (SF-295 CNS) | growth (SF-539 CNS) | growth (UACC-257 melanoma) | growth (M14 melanoma)
1 | O=C(N/N=C/c1ccc(Br)o1)c1[nH]c2ccc(Br)cc2c1-c1ccccc1 | -44.6% (active) | 7.92% (active) | 0.448% (active) | -73.4% (active) | -43.2% (active) | -12.2% (active) | -25.8% (active) | -99.5% (active) | 26.2% | 6.88% (active)
2 | O=C(c1ccc(Cl)cc1)C1[C@H](c2ccccc2Cl)[C@@H](c2ccccc2)NC12C(=O)Nc1ccc(Cl)cc12 (stereo not given in full) | -28.5% (active) | -45.1% (active) | -39.5% (active) | -96.1% (active) | -93.1% (active) | -36.6% (active) | -85.9% (active) | -78.4% (active) | -15.5% (active) | -82.9% (active)
3 | CC1(C)CC(=O)C2=C(C1)OC(N)=C(c1nc3ccccc3[nH]1)C2c1ccc(Cl)cc1 (stereo not given) | 74% and 99.8% | 61.5% and 104% | 41.8% and 97.3% | 79.1% and 105% | 55% and 106% | 67.8% and 102% | 22.9% and 103% | 29.3% and 106% | 97.4% and 109% | 85.6% and 118%
4 | CCc1ccc(SC2c3cc(OC)ccc3Oc3nc(N)c(C#N)c(N)c32)cc1 (stereo not given) | 3.29% (active) | 0.578% (active) | -55.2% (active) | -41.4% (active) | -61.8% (active) | -4.75% (active) | -58.8% (active) | -62.1% (active) | -9.43% (active) | -14.1% (active)
5 | COc1ccc(/C=C/c2nc3ccccc3c(=O)n2CC(=O)Nc2ccccc2)cc1 | 78% | 84.5% | 61.1% | -19.5% (active) | -54.7% (active) | 54.5% | 12.5% | 32.4% | 93.5% | 46.4%
6 | CCC1(OC(=O)c2ccccc2SSCCOC(=O)CCCCC2SCC3NC(=O)NC32)C(=O)OCc2c1cc1n(c2=O)Cc2cc3ccccc3nc2-1 (stereo not given) | 35.3% | 52.8% | 55.8% | 82.5% | 82% | 38.5% | 5.6% (active) | 29.4% | 12.8% | 40.1%
7 | Cc1cccc(/C=C/c2ccc(NC(=S)NCCCCN(C)C)cc2)c1 | -82.7% (active) | 3.99% (active) | -96.1% (active) | -94.4% (active) | -91.8% (active) | -52.4% (active) | -95.6% (active) | -86.4% (active) | -65.4% (active) | -64.4% (active)
8 | CN(C)C(=O)c1cc(-c2ccc3ncnc(N4CCc5cc(F)c(Cl)cc54)c3c2)cnc1N | 23% | -21.7% (active) | -57.7% (active) | -49.2% (active) | -73.7% (active) | 24.2% | -73.1% (active) | -73.2% (active) | 4.11% (active) | -36.7% (active)
9 | NS(=O)(=O)c1ccc(Nc2nc(SCC(=O)c3ccc(F)cc3)nc3ccccc23)cc1 | 52.9% | 24.1% | 31.7% | 51.7% | 63.5% | 46.8% | 59.9% | 53.2% | 77.9% | 56%
10 | COc1ccc(C(=O)NNC(=O)CSc2nc3sc4c(c3c(=O)n2-c2ccc(Cl)cc2)CCCC4)cc1 | 89% | 56.7% | 60.3% | 44% | 82.2% | 84.3% | 94.7% | -55.2% (active) | 100% | 77.4%
11 | Cc1cc(C(NC(=O)C2CC3(CC(Nc4cccc5c4C(=O)N(C4CCC(=O)NC4=O)C5=O)C3)C2)c2ccc3c(c2)OC(F)(F)O3)c(O)c2ncccc12 (stereo not given) | 17.2% | 10.8% | 9.46% (active) | 25.2% | 23% | 14.4% | 8.11% (active) | -24.9% (active) | -11% (active) | -30.4% (active)
12 | COc1ccc(NC(=O)Cn2c(/C=C/c3ccc([N+](=O)[O-])cc3)nc3ccccc3c2=O)cc1 | 88.8% | 120% | 72.4% | -18.4% (active) | -57.8% (active) | 64.9% | 56.3% | 30.3% | 86.3% | 69.5%
13 | CCN(C(=O)CN1C(=O)/C(=C/c2ccco2)SC1=S)C1CCS(=O)(=O)C1 (stereo not given) | 101% | 89.9% | 104% | 108% | 109% | 95.4% | 105% | 98% | 98.2% | 97.3%
14 | Nc1cc2ccccc2c(=O)n1NC(=O)c1ccc(Br)cc1 | 109% | 101% | 89.7% | 66.8% | 112% | 89.8% | 103% | 67.5% | 104% | 91.7%
15 | CC1=C(C(=O)OC(C)C)C(c2ccc(O)cc2)NC(=O)N1 (stereo not given) | 111% | 98.5% | 102% | 101% | 104% | 115% | 105% | 101% | 96.5% | 99.8%
16 | O=C1Nc2cc(-c3ccc(NS(=O)(=O)c4ccc(-c5ccccc5)cc4)cc3)ccc2/C1=C/c1ccc[nH]1 | -11.5% (active) | 18.8% | 50% | 63.9% | -37.3% (active) | 75.8% | 30.9% | 37.4% | 58.9% | 38%
17 | COc1cccc(-c2ccc(/C=N/NC(=O)c3[nH]c4ccc(Br)cc4c3-c3ccccc3)s2)c1 | 2.3% (active) | 15.7% | 33.1% | -20.5% (active) | -63% (active) | -9.89% (active) | -46.2% (active) | -83.9% (active) | 45.7% | -4.68% (active)
18 | Cc1ccc(C(=O)Nc2cc(-n3ccnc3)cc(C(F)(F)F)c2)cc1-n1cc(-c2cnc3cccnn23)nn1 | 111% | 9.87% (active) | -7.64% (active) | 31.5% | 94.8% | 120% | 107% | 84.7% | 47.8% | 25.4%
19 | COc1cc(C2C(C(=O)OCc3ccccc3)=C(C)Nc3nc4ccccc4n32)cc(OC)c1OC (stereo not given) | 59.3% | 20.7% | -16.7% (active) | -26.7% (active) | -39.6% (active) | 15.1% | 3.38% (active) | -44.5% (active) | 30.2% | 27.1%
20 | Cc1ccc(/C=C/C(=O)c2ccc(S(=O)(=O)NCCNc3nc(N(C)C)nc(N4CCOCC4)n3)cc2)cc1 | 95.3% | 6.8% (active) | 108% | 85% | 85% | 79.6% | 94.4% | 81.7% | 85.7% | 95.5%
21 | O=C(Nc1ccc(Br)cc1)Nc1ccc(-c2ccc3c(c2)NC(=O)/C3=C\c2ccc[nH]2)cc1 | 27.9% | 18.6% | 61.6% | 66.3% | 25.3% | 40.3% | 22.9% | 26.5% | 75.4% | 32.3%
22 | Cc1ccc2c(c1)nc(-c1ccccc1)n2CC(=O)N=Nc1c(O)[nH]c2ccc(Cl)cc12 | -38% (active) | -3.37% (active) | -28.6% (active) | -80.5% (active) | -88.4% (active) | 2.28% (active) | -62.4% (active) | -90.3% (active) | -28.2% (active) | -28.4% (active)
23 | Cn1cc(-c2cc(N)n3nc(-c4c[nH]c5ccc(F)cc45)cc3n2)c2cc(Br)cnc21 | 69.9% | -69% (active) | 75.6% | 13.2% | 11.7% | 89.3% | 69.6% | 52.8% | 84.6% | 55.4%
24 | COc1ccc2c(c1)C(Sc1ccc(Cl)cc1)c1c(nc(N)c(C#N)c1N)O2 (stereo not given) | 86% | 47.6% | 82.2% | 56.4% | 56.4% | 46% | 55.7% | 61.8% | 104% | 66.4%
